Records with an inconclusive call do not appear. Where a call stands in place of a potency, no number is given. Values without a mark were called inactive. Activity calls are given as the source filed them. The call rests on the fitted dose curve; in most records, active means well fitted inhibition curve with a large enough effect; inconclusive means small, poorly fitted or top-dose-only effect; inactive means no such curve, though single readings can be large or run the other way.
Potency means the concentration at half of the fitted maximal effect.

Chain of Cytochrome P450 3A7 (Homo sapiens) (P24462 whole entry, looked up): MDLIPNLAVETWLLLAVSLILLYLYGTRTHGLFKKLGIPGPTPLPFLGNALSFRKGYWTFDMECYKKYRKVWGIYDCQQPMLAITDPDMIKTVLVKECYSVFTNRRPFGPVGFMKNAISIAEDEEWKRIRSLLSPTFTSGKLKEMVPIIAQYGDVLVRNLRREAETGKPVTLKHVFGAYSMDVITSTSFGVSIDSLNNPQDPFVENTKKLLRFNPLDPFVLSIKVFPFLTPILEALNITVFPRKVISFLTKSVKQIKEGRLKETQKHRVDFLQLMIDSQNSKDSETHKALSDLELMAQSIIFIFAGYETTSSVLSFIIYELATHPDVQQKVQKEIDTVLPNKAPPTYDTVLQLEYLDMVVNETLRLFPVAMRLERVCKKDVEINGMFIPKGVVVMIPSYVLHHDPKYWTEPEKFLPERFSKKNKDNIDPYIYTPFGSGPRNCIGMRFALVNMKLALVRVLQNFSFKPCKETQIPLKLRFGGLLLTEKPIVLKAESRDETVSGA

This test concerns the target Cytochrome P450 3A7 (Homo sapiens) (UniProt P24462). In words: Cytochrome P450 family 3 subfamily A member 7 (CYP3A7) small molecule antagonists: luciferase biochemical qHTS assay (AID 1963596). Further: nearly all actives have a fitted effect of over 40% in size. The conditions noted are these: P450-Glo CYP3A7 enzyme luminescence, 1 h; series mostly up to 57.4 µM. The text has this: National Center for Advancing Translational Sciences [NCATS] Assay Overview: Cytochrome P450 (CYP) enzymes are membrane-bound hemeproteins that play a key role in metabolism of drugs and xenobiotics. The CYP3A subfamily is the most abundant, representing 30% of the total adult hepatic CYP content, whereas CYP3A7 is found predominantly in human fetal liver and accounts up to 50% of the total fetal hepatic CYP content. Testing the effect of chemicals on CYP isozymes is useful to minimize the adverse drug reactions and toxicities in the drug development process. Chemicals were tested for their effect on CYP enzyme activities by using P450-Glo (TM) screening systems (Promega Corporation, Madison, WI). These systems provide a luminescent method containing proluciferin substrates and are converted to luciferin products by CYP isozymes. The luciferin products formed are detected with a luciferin detection reagent, and the amount of light produced is proportional to CYP activity. P450-Glo (TM) CYP3A7 screening system (Catalog. No. V8812) was used to detect the compounds that interfere with CYP3A7 activity. The positive control compound used for CYP3A7 assay is ketoconazole (Sigma-Aldrich, St. Louis, MO).
Assay Protocol Summary: Two ul of enzyme-substrate mix was dispensed into medium binding white/solid 1536-well plates (Greiner Bio-One North America Inc., Monroe, NC) using a Flying Reagent Dispenser (FRD, Aurora Discovery, San Diego, CA). Compounds dissolved in DMSO, and positive control (ketoconazole) were transferred to the assay plates at 23 nl using a Pintool station (Wako, San Diego, CA). The assay plates were incubated at room temperature for 10 min. Then 2 ul of NADPH regeneration solution was added to each well of the assay plates using an FRD and incubated at room temperature for 1 h. The reaction was stopped by adding 4 ul of detection reagent using an FRD and after 20 min incubation at room temperature the luminescence signal was measured using a ViewLux plate reader (Perkin Elmer, Shelton, CT). Data were expressed as relative luminescence units.
On to `Cc1nc(C#Cc2ccnc(Cl)c2)c(C)n1-c1ccc(F)cc1`, for which the Potency entry was “inactive”.

With `Cc1ccc(C(C)C)c(O)c1`, the Potency result is “inactive”.

`COC(=O)C(Cc1ccc(OCCn2c(=O)sc3cc(C(=O)c4ccccc4)ccc32)cc1)C(=O)OC`: the Potency result is “inactive”.

For the compound `O=C1CSC(=O)N1C(CCc1ccncc1)COc1ccc(-c2cccc([N+](=O)[O-])c2)cc1` (stereo not given), the Potency was 1.34 µM (active).

Consider `COC(=O)[C@H](Cc1cccc(C(=N)N)c1)[C@@H](C)NC(=O)c1ccc(-c2cc[n+]([O-])cc2)cc1`, for which the Potency result is “inactive”.

`CC(=O)N(CC(O)CO)c1c(I)c(C(=O)NCCO)c(I)c(C(=O)NCC(O)CO)c1I` (stereo not given): the Potency result was “inactive”.

Take `CC(C)(C)c1nnc(NS(=O)(=O)c2ccccc2)s1`: the Potency entry was “inactive”.

Turning to `CCc1ccc(C2=CC(c3c(F)cccc3Cl)n3c(nc4ccccc43)N2)cc1` (stereo not given), the Potency entry is “inactive”.

On to `CO[C@@]1(NC(=O)Cc2cccs2)C(=O)N2C(C(=O)O)=C(COC(N)=O)CS[C@@H]21`, for which the Potency entry is “inactive”.

On to `CC12CCC(C[N+](C)(CCC[N+](C)(C)C)C1)C2(C)C` (stereo not given), for which the Potency result is “inactive”.

For `COc1cc(C(=O)NC2CCN(C)CC2)ccc1Nc1ncc2c(n1)N(C1CCCC1)CC(F)(F)C(=O)N2C`, the Potency result was “inactive”.

Take `O=C(O)[C@@H]1CCCN1`: the Potency entry is “inactive”.

`CC1(O)CCC(C(C)(C)O)CC1` (stereo not given): the Potency result is “inactive”.

`O=C(O)/C=C\C(=O)O`: the Potency result was “inactive”.

As to `N=C(N=C(N)N)N1CCOCC1`, the Potency result is “inactive”.

With `C[N+](C)(C)CC(=O)O`, the Potency result was “inactive”.

For the compound `CCOC(=O)c1ccccc1O`, the Potency entry was “inactive”.

Regarding `C/C=C/C(=O)N(CC)c1ccccc1C`, the Potency result is “inactive”.

In the case of `OCc1ccccc1O`, the Potency entry is “inactive”.

For `CCOC(=O)C1=C(N)Oc2ccc(Br)cc2C1C(C#N)C(=O)OCC` (stereo not given), the Potency result is “inactive”.

As for `COc1cc(CCc2cc(NC(=O)c3ccc(N4CC(C)NC(C)C4)cc3)n[nH]2)cc(OC)c1` (stereo not given), the Potency entry was “inactive”.

For the compound `CC[C@H]1OC(=O)C[C@@H](O)[C@H](C)[C@@H](O[C@@H]2O[C@H](C)[C@@H](O[C@H]3C[C@@](C)(O)[C@@H](O)[C@H](C)O3)[C@H](N(C)C)[C@H]2O)[C@@H](CC=O)C[C@@H](C)C(=O)/C=C/C(C)=C/[C@@H]1CO[C@@H]1O[C@H](C)[C@@H](O)[C@@H](OC)[C@H]1OC`, the Potency result was “inactive”.

Consider `OCCCc1ccccc1`, for which the Potency entry was “inactive”.

As for `COC(=O)c1ccc2c(C(=Nc3ccc(N(C)C(=O)CN4CCN(C)CC4)cc3)c3ccccc3)c(O)[nH]c2c1`, the Potency entry is “inactive”.

Turning to `CN1CCN(C(=O)CN[C@@H]2C[C@H]2c2ccc(OCc3ccccc3)cc2)CC1`, the Potency entry is “inactive”.

Regarding `CC[N+](CC)(CC)CCOC(=O)C(C1CCCC1)C1CCCC1`, the Potency result was “inactive”.

In the case of `CCC(=C(c1ccc(OCCN2CCCC2)cc1)c1ccc(OCCN2CCCC2)cc1)c1ccccc1`, the activity change, negative = inhibition was 0% [at 11.5 µM].

Regarding `Cc1cc(C)cc(NC(=O)Cn2c(=O)n(-c3ccc(C)c(C)c3)c(=O)c3oc4ccccc4c32)c1`, the Potency result was “inactive”.

Consider `Nc1ccncc1N`, for which the Potency result was “inactive”.

With `CN(C)C(=O)c1cc2cnc(Nc3ccc(N4CCNCC4)cn3)nc2n1C1CCCC1`, the Potency result was “inactive”.

Take `CC1(C)CC(=O)c2c(C(F)(F)F)nn(-c3ccc(C(N)=O)c(NC4CCC(OC(=O)CN)CC4)c3)c2C1` (stereo not given): the Potency was 15.1 µM (active).

Regarding `CN(C)c1ccc(C(=C2C=CC(=[N+](C)C)C=C2)c2c(O)c(S(=O)(=O)[O-])cc3cc(S(=O)(=O)O)ccc23)cc1`, the Potency result is “inactive”.

As to `O=c1cc[nH]c(=O)[nH]1`, the Potency result was “inactive”.

For the compound `CC(=O)OCC(=O)[C@@]12N=C(C)O[C@@H]1C[C@H]1[C@@H]3CCC4=CC(=O)C=C[C@]4(C)[C@H]3[C@@H](O)C[C@@]12C`, the Potency result is “inactive”.

`CC1(C)CCC(C)(C)c2cc(C#Cc3ccc(C(=O)O)cc3)ccc21`: the Potency result was “inactive”.

For `CCCc1ccc(C(=O)O)cc1`, the Potency entry was “inactive”.

Regarding `C1N2CN3CN1CN(C2)C3`, the Potency result was “inactive”.

With `CN/C(=C\[N+](=O)[O-])NCCSCc1csc(CN(C)C)n1`, the Potency entry was “inactive”.

For the compound `N#C/C(=C/c1ccccc1Cl)c1nc2ccccc2c(=O)[nH]1`, the Potency entry was “inactive”.

Consider `CC(C)NCC(O)COc1ccc(COCCOC(C)C)cc1` (stereo not given), for which the Potency result was “inactive”.

The values are drawn from PubChem BioAssay (NCATS).
